In the library only some 5.9% were active in any assay of this set; here they are far more common.
TrxR1 substrate: rat thioredoxin reductase 1 substrate activity; O89049; purified TrxR1 substrate turnover, NADPH consumption readout; AID 588456; hit rate 0.01% among 390,000; Potency, µM (top dose mostly 114 µM), without a hit: at the top dose activity change, negative = substrate turnover; note: potency is the fitted concentration of half-maximal effect; nearly all actives have a fitted effect of over 50% in size
Target sequence (O89049 whole entry, looked up): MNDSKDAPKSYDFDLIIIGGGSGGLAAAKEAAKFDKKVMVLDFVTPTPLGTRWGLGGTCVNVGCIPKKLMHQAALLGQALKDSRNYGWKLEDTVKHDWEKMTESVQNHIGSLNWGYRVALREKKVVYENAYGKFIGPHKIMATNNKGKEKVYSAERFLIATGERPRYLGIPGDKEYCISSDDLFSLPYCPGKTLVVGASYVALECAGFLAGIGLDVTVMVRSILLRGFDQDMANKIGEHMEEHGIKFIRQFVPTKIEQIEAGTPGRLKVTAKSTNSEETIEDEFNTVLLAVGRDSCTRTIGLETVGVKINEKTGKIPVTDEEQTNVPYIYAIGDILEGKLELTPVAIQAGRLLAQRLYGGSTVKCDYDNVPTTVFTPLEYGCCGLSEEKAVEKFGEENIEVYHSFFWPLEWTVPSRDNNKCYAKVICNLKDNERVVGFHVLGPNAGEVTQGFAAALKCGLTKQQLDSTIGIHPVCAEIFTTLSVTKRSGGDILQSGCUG
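Rat TrxR1, dispensed at 90 nM, was prereduced with 400 uM NADPH (final) for 5 min at ~22 deg C, then incubated with compound 15 min before 400 uM selenite. A first-read NADPH fluorescence drop versus no-compound background flagged substrates.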
RORg inh: blocks mouse ROR gamma transcriptional activity. P51450. Drosophila S2 Gal4-RORgamma UAS-luciferase reporter, 20 h. Potency, µM (top dose mostly 53.6 µM), for the others: top-dose activity change, negative = inhibition, usual class: inhibitors. hit rate 5.4% among 310,000. AID 2551; note: potency is the fitted concentration of half-maximal effect; nearly all actives have a fitted effect of over 60% in size
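Luminescence from a UAS-regulated Photinus luciferase reporter in stably transfected Drosophila Schneider cells is measured; decreased signal marks ROR gamma inhibition. Fusion expression is induced by 700 uM copper sulfate for 20 hr.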
GALK inhibitor: galactokinase (human) inhibition | AID 1868 | Potency, µM (top dose mostly 57.5 µM), inactives show top-dose activity change, negative = inhibition, hits mostly inhibitors | P51570 | hit rate 0.007% among 270,000 | Purified GALK, Kinase-Glo residual ATP luminescence; note: potency is the fitted concentration of half-maximal effect
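Compounds were pin-transferred into ATP buffer (35 uM final), then GALK plus galactose (5 nM, 100 uM final) was added. After 1 h at room temperature, Kinase-Glo Plus was added and luminescence read after 10 min.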
Gal4-VP16 FLuc: inhibits Gal4-VP16 luciferase reporter, ROR gamma counter-screen. Drosophila S2 Gal4-VP16 UAS-luciferase, luminescence, 20 h. Potency, µM (titrated, usually from 53.6 µM), inactives show top-dose activity, negative = inhibition, most hits filed as inhibitors. hit rate 3.5% among 310,000. AID 2546;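 note: Gal4-VP16 expression switched on by copper sulfate through the metallothionein promoter; potency is the fitted concentration of half-maximal effect; nearly all actives have a fitted effect of over 50% in size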
Coupling enz: counter-screen for Giardia aldolase inhibitors: coupling enzyme system; coupling enzyme system counterscreen, AmpLite Red fluorescence; activity change, negative = inhibition, % at 58.2 µM, hits read low; hit rate 0.67% among 290,000; AID 2472; in the data active = activity change below about -30%
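Final compound at 57.5 uM, incubated 10 min at RT with coupling enzyme reagent (glyceraldehyde-3-phosphate), then 20 min with substrate and AmpLite Red detection. Fluorescence read at 525/598 nm; tests interference with the coupling assay, not aldolase inhibition.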
rTrxR1 inhibitor: inhibitors of rat thioredoxin reductase 1; O89049; recombinant rTrxR1, NADPH fluorescence consumption, selenite substrate; Potency, µM (highest dose often 114 µM), for the others: top-dose activity change, negative = inhibition, most hits filed as inhibitors; hit rate 1% among 390,000; AID 588453; note: potency is the fitted concentration of half-maximal effect; nearly all actives have a fitted effect of over 65% in size
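Rat TrxR1 (90 nM in the dispensed reagent) was pre-reduced with 400 uM NADPH for 5 min at room temperature, then incubated with compound for 15 min. After 400 uM selenite was added, NADPH fluorescence (Ex 340/Em 450 nm) was followed for 8 min.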
* = called active by the depositor; ? = inconclusive; · = not tested or not shown; [ ] = another dose, or the depositor's remark. Unless noted, calls come from the whole dose curve; as a rule, active = well fitted curve in the direction sought with a large enough effect; inconclusive = small, poorly fitted or top-dose-only effect, or another doubt; inactive = no such curve, though single readings can be large; an effect the other way counts as inactive or inconclusive. % is set by controls: 0 for no effect and ±100 for the full control effect.

SMILES | TrxR1 substrate | RORg inh | GALK inhibitor | Gal4-VP16 FLuc | Coupling enz | rTrxR1 inhibitor
COc1ccc(N2CSC3=C(C#N)C(c4cccc(OC)c4OC)CC(=O)N3C2)cc1 (configuration not stated) | -6%[57.1 µM] | -45% | 0% | 1% | -29 | ?
NC(=S)n1[nH]c(-c2ccccc2)c(N=Nc2ccccc2C(=O)N2CCOCC2)c1=O | 3%[57.1 µM] | 2µM* | 6% | -14% | -5 | ?
Cc1cc(=O)oc2cc(OC(=O)c3nn(C(C)C)c(=O)c4ccccc34)ccc12 | 658% | -9% | -3% | -4% | 1 | 25µM*
O=C(N/N=C1/CCCc2ccccc21)c1cc([N+](=O)[O-])cc([N+](=O)[O-])c1 | · | 11µM* | 3% | 3% | 3 | ·
CCOc1ccc(/C=N/NC(=S)NC2CC3CC2C2C=CCC32)cc1 (configuration not stated) | 1%[57.1 µM] | 5µM* | 0% | 4.5µM* | -6 | 20%[57.1 µM]
CCc1c(C)c(C#N)c2nc3ccccc3n2c1-n1nc(C)cc1C | 1% | 18% | · | -7% | 4 | 3%
CC(C)C[C@H](NC(=O)c1[nH]cnc1C(=O)N[C@@H](Cc1ccccc1)C(=O)OCc1ccccc1)C(=O)OCc1ccccc1 | -2% | 11µM* | · | 11µM* | -2 | 33%
COc1ccc(C(=O)Nc2cc3c(cc2N2CCCCC2)n(C)c(=O)n3C)cc1OC | -4% | 3.5µM* | -2% | 8% | -3 | 16%
COc1ccc(OC)c(NC(=S)NC(=O)c2ccc(Br)o2)c1 | 4% | 4µM* | 1% | ? | · | 23%
Cc1ccc(/C=C2/C(=O)C3(C)CCC2C3(C)C)cc1 (configuration not stated) | · | 3% | · | -1% | · | ·
COc1ccc(NC(=O)c2nc(S(=O)(=O)Cc3cccc(C)c3)ncc2Cl)c(OC)c1 | 2% | ? | -2% | 7.9µM* | · | 13%
CC(C)c1ccc(C2=CC(c3ccc(C(C)C)cc3)n3nnnc3N2)cc1 (configuration not stated) | 5%[57.1 µM] | · | · | · | · | 18%[57.1 µM]
Cc1ccc(C)c(C(=O)Nc2nc3ccccc3[nH]2)c1 | 10%[57.1 µM] | -30% | -1% | -4% | -1 | 44%[57.1 µM]
CCCCc1ccccc1NC(=S)NC1CCCC1 | -6% | 3.2µM* | -1% | 4.5µM* | -1 | 5%
Cc1ccc(O)c(NC(=O)Cc2ccc3ccccc3c2)c1 | -4%[57.1 µM] | 31% | 0% | -14% | -2 | -72%[2.29 µM]
Cc1ccc(C2NC(=O)c3ccccc3O2)cc1 (configuration not stated) | 7% | · | 9% | · | 0 | 19%
Cc1ccc(C(=O)NC(=S)N(C)C2CCCCC2)cc1 | -6% | 2.2µM* | -1% | 3.2µM* | · | -15%
COc1ccc(Cn2nnnc2C(c2ccc(N(C)C)cc2)N2CCC(C(N)=O)CC2)cc1 (configuration not stated) | 0%[57.1 µM] | -11% | 4% | -4% | 1 | 7.1µM*
CN1CCc2c(sc(NC(=O)c3cc4cc([N+](=O)[O-])ccc4s3)c2C(N)=O)C1 | · | 5.6µM* | 5% | 3.2µM* | 0 | ·
CCC(=O)N(Cc1cc2cc(OC)ccc2[nH]c1=O)c1cc(C)ccc1C | 17%[57.1 µM] | 42% | 3% | -3% | 1 | 37%[57.1 µM]
CCOC(=O)c1ccc(OCC2c3cc(OC)c(OC)cc3CCN2C(=O)Cc2ccc(F)cc2)cc1 (configuration not stated) | -5%[57.1 µM] | · | · | · | · | 5%[57.1 µM]
Cn1c(C2CC(=O)N(Cc3ccccc3)C2)nc2ccccc21 (configuration not stated) | 8%[57.1 µM] | -28% | -4% | 5% | 1 | 5%[57.1 µM]
COc1ccc2nc(C)cc(N3CCN(c4ccccc4)CC3)c2c1 | 1% | 14µM* | -3% | -14% | 0 | 6%
CCOC(=O)c1nc(Nc2ccc(C(=O)OC(C)C)cc2)c2ccccc2n1 | 11% | · | · | · | · | -2%
O=C(Nc1nc(-c2ccccn2)cs1)c1ncc(Cl)c(Cl)c1Cl | -4%[2.29 µM] | 6.3µM* | 0% | 10µM* | 0 | -5%
CC(=O)OCCCN1C(=O)c2cccc3cc(Br)cc(c23)C1=O | · | 20% | -2% | -8% | 3 | ·
COc1ccccc1-c1nnc(Nc2nc3c(OC)cccc3s2)o1 | 131%[57.1 µM] | 1.6µM* | 0% | ? | 0 | 45%[57.1 µM]
O=C(CI)Nc1cccc2cccnc12 | 5%[0.457 µM] | · | · | · | · | -9%
Cc1cc(=O)[nH]c(-n2nc(C)cc2C)n1 | 8%[57.1 µM] | 1.6µM* | -2% | 3.2µM* | 0 | 15%[57.1 µM]
Cc1ccc(C(C)C)c2oc(=O)cc(-c3ccc(-c4ccc(C(F)(F)F)cc4)cc3)c12 | 4% | 6% | · | 0% | 3 | 15%

Screening data deposited in PubChem BioAssay by National Center for Advancing Translational Sciences (NCATS).
